Assay results published in PubChem BioAssay (NCI).
Several values for one entry are separate records, joined by “and”; a condition that tells them apart may be missing. Equal values may be shown once. This is part of a sample that, as a whole, favours compounds with a hit. Of some 83,000 tested, about 20% had one in any assay.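 The endpoint reported here, percent growth, reads 100 for growth as untreated, 0 for no net growth and -100 for all cells dead.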 Activity calls are given as the source filed them. How the source made its calls: active means growth percent below 10; inactive means the rest.

These molecules were tested on UACC-62 melanoma (assay: NCI-60 one-dose screen, 48 h (100 = growth as untreated, 0 = no growth, -100 = all killed)). Settings: 10 µM unless noted.

| SMILES | growth |
| --- | --- |
| CC1=CCC2C3(C)CCC2(C(C)C)C1C3 (stereo not given) (tested in a mixture with another compound) | 17.4% [100 µM] (inactive) and 0.443% [100 µM] (active) |
| Cc1cc2c3c(nc4ccccc42)C(=O)c2cccnc2-c3n1 | -89.9% [100 µM] (active) and -100% [100 µM] (active) |
| CC(=O)OC(C)c1cc2c(s1)C(=O)c1ccsc1C2=O (stereo not given) | -64.5% [100 µM] (active) and -100% [100 µM] (active) |
| CCCCOC(=O)C1CC[C@H]2[C@@H]3CCc4cc(OC(=O)c5cccc6c(=O)c7ccccc7[nH]c56)ccc4[C@H]3CC[C@]12C (stereo not given in full) | -100% [50 µM] (active) |
| CC(=O)OCC1=C(C)C[C@H]([C@@H](COC(C)=O)C2CCC3C4C[C@H]5O[C@]56CC=CC(=O)[C@]6(C)C4CC[C@@]32C)OC1=O (stereo not given in full) | -91% [50 µM] (active) and -99.6% [50 µM] (active) |
| N#CC1C(=O)N(c2ccccc2)NC12OC(=O)c1ccncc12 (stereo not given) | 69.2% [20 µM] (inactive) and 17.2% [20 µM] (inactive) |
| O=c1cc(-c2ccc(O)cc2)oc2cc(O[C@@H]3O[C@H](CO)[C@@H](O)[C@H](O)[C@H]3O)cc(O)c12 | 29.2% [100 µM] (inactive) and -80.1% [100 µM] (active) |
| COc1cc(CC2c3cc(OC)c(OC)cc3CCN2C)c(Oc2cc3c(cc2OC)-c2c(O)c(OC)cc4c2C(C3)N(C)CC4)cc1OC (stereo not given) | -60.3% [100 µM] (active) and -87.2% [100 µM] (active) |
| CC(O)c1cc2c(s1)C(=O)c1c(C(C)O)csc1C2=O (stereo not given) | -61.9% [100 µM] (active) and -94.6% [100 µM] (active) |
| Cc1cc(-c2nc3ccccc3s2)ccc1N | 46.1% [100 µM] (inactive) and 40.6% [100 µM] (inactive) |
| CCOC(=O)c1nc2cc(C(F)(F)F)ccc2nc1Nc1ccc(F)cc1 | 33.3% [100 µM] (inactive) and -17.1% [100 µM] (active) |
| C#CCn1c2c(c3ccccc3c1=O)C(=O)c1ccccc1-2 | 16% [100 µM] (inactive) and -100% [100 µM] (active) |
| CCCCCCCCCCCCCC1=C(O)C(=O)C(CC2=C(O)C(=O)C(CCCCCCCCCCCCC)=C(O)C2=O)=C(O)C1=O | 9.52% [100 µM] (active) and -61.7% [100 µM] (active) |
| N#CC12COC3(CCCCC3C1(C#N)C#N)OC2=N (stereo not given) | -38.9% [100 µM] (active) |
| CCOC(=O)CCC(NC(=O)c1ccc(OCc2nc3cc(C(F)(F)F)ccc3nc2-c2ccccc2)cc1)C(=O)OCC (stereo not given) | 49.5% [100 µM] (inactive) and 4.13% [100 µM] (active) |
| N#Cc1c(=N)cc2c3ccccc3oc3c(C#N)c(N)[nH]c1c32 | 74.6% [100 µM] (inactive) and 13.9% [100 µM] (inactive) |
| Oc1ccccc1-c1n[nH]c(-c2ccccc2O)n1 | 45.8% [100 µM] (inactive) and 4.35% [100 µM] (active) |
| Oc1ccc(/C=C/c2cc(O)cc3c2C(c2cc(O)cc(O)c2)C(c2ccc(O)c(O)c2)O3)cc1 (stereo not given) | -57.3% [100 µM] (active) and -23.7% [100 µM] (active) |
| O=c1c2ncn(C3CCCCO3)c2n(-c2ccccc2)c(=S)n1-c1ccccc1 (stereo not given) | 18.7% [100 µM] (inactive) and 4.84% [100 µM] (active) |
| CCOc1cc2c(cc1O)C(=O)C[C@@H]1[C@@H]2CC[C@]2(C)[C@@H](O)CC[C@@H]12 | 13.5% [100 µM] (inactive) and 0.709% [100 µM] (active) |

| SMILES | growth |
| --- | --- |
| N#CC1=C(N)OC(c2cccc([N+](=O)[O-])c2)C1(C#N)C#N (stereo not given) | -52.1% [100 µM] (active) and -93.7% [100 µM] (active) |
| ClC(Cl)(Cl)C1CCOC1n1nnc2ccccc21 (stereo not given) | 65.4% [100 µM] (inactive) and 12.8% [100 µM] (inactive) |
| C=C1C(=O)OC2/C=C(\CO)C(OC(C)=O)CC(O)/C(C)=C/C(OC(=O)C(C)CC)C12 (stereo not given) | -85.5% [100 µM] (active) and -98.8% [100 µM] (active) |
| Nc1cc2c3c(cccc3c1)C(=O)N(c1ccc(OCCN3CCCC3)cc1)C2=O | -37.5% [100 µM] (active) and -91.1% [100 µM] (active) |
| COc1ccc(C2=C(N)c3ccccc3C2=O)cc1 | 44.1% [100 µM] (inactive) and 22.1% [100 µM] (inactive) |
| CC1(C)CC2(C)OC(=N)C1(C#N)C2(C#N)C#N (stereo not given) | -92.9% [100 µM] (active) |
| CC(=O)c1cc2c(s1)C(=O)c1sccc1C2=O | -45.9% [100 µM] (active) and -100% [100 µM] (active) |
| CCOc1cc2c(cc1O)/C(=N\N)C[C@@H]1[C@@H]2CC[C@]2(C)[C@@H](O)CC[C@@H]12 | 17.1% [100 µM] (inactive) and -96.8% [100 µM] (active) |
| C/C(Cl)=N/OC(=O)Nc1ccc(S(N)(=O)=O)c(C)c1 | -93.6% [100 µM] (active) and -100% [100 µM] (active) |
| NC1=NN(c2ccccc2)C2(c3ccncc3C(=O)O)C1C(N)=NN2c1ccccc1 (stereo not given) | 67.3% [100 µM] (inactive) and 18.3% [100 µM] (inactive) |
| COC(=O)C(=O)C(C(=O)C(=O)Nc1ccccc1C(=O)OC)c1nc2ccc(C(=O)c3ccccc3)cc2[nH]c1=O (stereo not given) | 54.3% [100 µM] (inactive) and 12.8% [100 µM] (inactive) |
| COc1ccc(CC2c3cc(OC)c(OC)c(OC)c3CC[N+]2(C)C)cc1Oc1ccc(CC2c3cc4c(c(OC)c3CCN2C)OCO4)cc1 (stereo not given) | 80% [100 µM] (inactive) and 8.64% [100 µM] (active) |
| CCCC(=O)Oc1c2ccsc2c(OC(=O)CCC)c2ccsc12 | -75.3% [100 µM] (active) and -100% [100 µM] (active) |
| C[C@]12CC[C@@H]3c4cc(Br)c(O)c(Br)c4CC[C@H]3[C@@H]1CC(Br)C2=O (stereo not given in full) | -79.5% [100 µM] (active) and -97.9% [100 µM] (active) |
| Cc1ccc(NC(=S)C#N)c(C)c1 | 41.9% [100 µM] (inactive) and 1.46% [100 µM] (active) |
| O=[N+]([O-])c1cccc(-c2ncnc(-c3cccc([N+](=O)[O-])c3)n2)c1 | 53.2% [100 µM] (inactive) and 0.549% [100 µM] (active) |
| O=c1[nH]c(=O)n(C2CC(O)C(CO)O2)cc1Br (stereo not given) | 72.2% [100 µM] (inactive) and 19.1% [100 µM] (inactive) |
| CCOC(=O)/C(C#N)=C(/NNc1ccccc1)c1ccncc1C(=O)O | 61.3% [100 µM] (inactive) and 11.4% [100 µM] (inactive) |
| COc1c2c(c(OC)c3c1c(=O)c1ccccc1n3C)OCO2 | -0.25% [100 µM] (active) |
| CCCCCCCCCc1cc(=O)c2c(O)cc(O)cc2o1 | -88.9% [100 µM] (active) and -100% [100 µM] (active) |
